Experiment [1] is described as follows: qHTS RealTime-Glo MT Cell Viability Assay in HEK293 cells - 16 hour (AID 1224872). Further: nearly all actives have a fitted effect of over 50% in size. Further: potency means the concentration at half of the fitted maximal effect. On activity change, negative = cytotoxicity: top concentration of the series differs between compounds. The gist of the method: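 Homogeneous bioluminescent viability format in HEK293 cells (600 cells/well). Following 5 h at 37 C/5% CO2, 23 nL compound was pintooled; the signal was measured repeatedly during 40 h incubation.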
A short description of experiment [2]: qHTS RealTime-Glo MT Cell Viability Assay in HepG2 cells - 8 hour (AID 1224873). Further: nearly all actives have a fitted effect of over 55% in size. The method, boiled down:
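Real-time viability: cells seeded at 600 per well together with NanoLuc and cell-permeant prosubstrate, compounds added after 5 h incubation. Luminescence tracked at 0, 8, 16, 24, 32 and 40 h of exposure.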

Experiment [3] in a line: A CellTox Green Cytotoxicity Assay to monitor cytotoxicity in HepG2 cells - 16 hour (AID 1224876). Further: nearly all actives have a fitted effect of over 45% in size. Further: potency means the concentration at half of the fitted maximal effect. The gist of the method:
(§1)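 Nonlytic assay: viable cells exclude the dye, so fluorescence scales with cell death. HepG2 at 600 cells/well, compounds added after 5 h, signal read across 40 h.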

Experiment [4] is described as follows: qHTS RealTime-Glo MT Cell Viability Assay in HepG2 cells - 32 hour (AID 1224877). Further: nearly all actives have a fitted effect of over 55% in size. Further: potency means the concentration at half of the fitted maximal effect. The gist of the method: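 Cell number in HepG2 cultures estimated from NanoLuc luminescence generated by metabolic reduction of a prosubstrate by living cells. The homogeneous, nonlytic format allowed repeated reads at 0, 8, 16, 24, 32 and 40 h of compound exposure.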
Experiment [5] is described as follows: A CellTox Green Cytotoxicity Assay to monitor cytotoxicity in HepG2 cells - 24 hour (AID 1224878). Further: nearly all actives have a fitted effect of over 45% in size. Further: potency means the concentration at half of the fitted maximal effect. The gist of the method: as §1
Experiment [6] can be described thus: A CellTox Green Cytotoxicity Assay to monitor cytotoxicity in HepG2 cells - 40 hour (AID 1224879). Further: nearly all actives have a fitted effect of over 40% in size. Further: potency means the concentration at half of the fitted maximal effect. The gist of the method: as §1
The nature of experiment [7]: qHTS RealTime-Glo MT Cell Viability Assay in HEK293 cells - 0 hour (AID 1224880). Further: top concentration of the series differs between compounds; nearly all actives have a fitted effect of over 45% in size. The method, boiled down: (§2)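 Tox21 screen in HEK293 using RealTime-Glo MT chemistry, with cells and reagent co-dispensed. Luminescence proportional to viable cell number was captured at intervals during 40 h compound exposure at 37 C.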
Experiment [8] is described as follows: A CellTox Green Cytotoxicity Assay to monitor cytotoxicity in HEK293 cells - 32 hour (AID 1224881). Further: nearly all actives have a fitted effect of over 40% in size. Further: potency means the concentration at half of the fitted maximal effect. The method, boiled down:
(§3)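 Seeding of HEK293 cells together with cytotoxicity dye preceded a 5 h incubation at 37 C/5% CO2. Test compounds in DMSO were then added and fluorescence monitored across 40 h.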

Experiment [9] in a line: qHTS RealTime-Glo MT Cell Viability Assay in HEK293 cells - 40 hour (AID 1224874). Further: nearly all actives have a fitted effect of over 50% in size. Further: potency means the concentration at half of the fitted maximal effect. Conditions: RealTime-Glo luminescence; max response: stronger effect = lower value. The gist of the method:
as §2

Experiment [10] in a line: A CellTox Green Cytotoxicity Assay to monitor cytotoxicity in HEK293 cells - 24 hour (AID 1224875). Further: nearly all actives have a fitted effect of over 45% in size. Further: potency means the concentration at half of the fitted maximal effect. On activity change: series mostly up to about 77 µM. The method, boiled down:
as §3

Inconclusive results are not listed. Values without a mark were called inactive. Calls of active or inactive are those of the source. The call rests on the fitted dose curve; in most records, active means well fitted curve in the direction sought with a large enough effect in the repeat runs; inconclusive means weak or mixed curves; inactive means no such curve, though single readings can be large; an effect the other way counts as inactive or inconclusive.
On the % scale 0 is the no-effect control and ±100 the full control effect.

Consider `CCOC(=O)CS`, for which the Potency result in [1], in experiment [3], in experiment [4], in experiment [5], in experiment [6] and in experiment [8] was “inactive” in each case. The result in [2] and in experiment [7] was inactive.
`CC(=O)Oc1cc(C(C)C)c(OCCN(C)C)cc1C`: the molecule was called inactive in experiment [2] and in [7]. The Potency entry in experiment [4], in experiment [5], in [6] and in experiment [8] was “inactive” in each case.
Regarding `CN1C(=O)CC(c2ccccc2)C1=O` (stereo not given), the Potency result in [1], in experiment [3], in experiment [4], in experiment [5], in experiment [6] and in [8] was “inactive” throughout. For the same molecule, the molecule was called inactive in experiment [2] and in [7].
Turning to `O=C1CCCCCCCCCCC(=O)OCCO1`, the molecule was called inactive in experiment [2]. Also, in [9], the max response is -13.7%. For the same molecule, the Potency entry in experiment [3], in experiment [4] and in [8] was “inactive” throughout. Besides, the values for the Potency in experiment [5] and in experiment [6] were 21.9 µM (active) and 24.5 µM (active), respectively.
As for `O=C1Nc2ccc([N+](=O)[O-])cc2C1=O`, the call in experiment [2] was inactive. For the same molecule, the Potency result in [10], in [3], in [4], in [6] and in experiment [8] was “inactive” in each case.
Regarding `O=C(O)C(=O)Cc1c[nH]c2ccccc12`, the result in experiment [2] and in experiment [7] was inactive. The max response in experiment [9] is 2.14%. Also, the Potency entry in experiment [10], in [3], in experiment [4], in experiment [5], in [6] and in experiment [8] was “inactive” each time.
As for `CCN(CCCc1ccccc1)CCCc1ccccc1`, the molecule was classed as inactive in experiment [2] and in experiment [7]. In addition, the Potency result in experiment [4], in experiment [5] and in [8] was “inactive” each time.
Take `COc1cc2c(cc1N)oc1ccccc12`: the result in experiment [2] and in experiment [7] was inactive. The Potency result in experiment [10], in experiment [3], in experiment [4], in [5], in experiment [6] and in experiment [8] was “inactive” each time.
On to `CNCCC(Oc1ccccc1OC)c1ccccc1` (stereo not given), for which the Potency entry in experiment [1], in experiment [4] and in experiment [8] was “inactive” each time. In addition, the result in experiment [2] was inactive.
For the molecule `CN1CCN(C2=Nc3cc(F)ccc3Cc3ccccc32)CC1`, the Potency entry in experiment [1], in experiment [3], in experiment [4], in experiment [5], in [6] and in experiment [8] was “inactive” throughout. In addition, the outcome in experiment [2] and in [7] was inactive.
On to `CC/C=C\CCOC(=O)CCCCC`, for which the Potency entry in experiment [1], in experiment [10], in experiment [3], in experiment [4], in [5] and in experiment [6] was “inactive” each time. For the same molecule, the max response in [9] was -9.86%. Besides, the outcome in [7] was inactive.
As for `Nc1ccc(Oc2ccc(N)c(N)c2)cc1`, the Potency result in experiment [10], in experiment [3], in experiment [4] and in [8] was “inactive” each time. Further, the molecule was called inactive in [7].
For `O=C(O)[C@@H]1CSCN1`, the Potency entry in [1], in [4], in experiment [5], in [6] and in experiment [8] was “inactive” throughout. The molecule was classed as inactive in [2] and in experiment [7].
As to `Cc1ccc([N+](=O)[O-])c(N)c1`, the Potency result in [1], in [3], in [4], in experiment [5], in experiment [6] and in experiment [8] was “inactive” each time. Besides, the result in experiment [2] was inactive.
In the case of `CCCCCCn1c(=O)c2c(ncn2C)n(C)c1=O`, the Potency result in experiment [1], in experiment [10], in experiment [4], in experiment [5], in experiment [6] and in experiment [8] was “inactive” in each case. The max response in experiment [9] was -1.75%. Also, the result in experiment [7] was inactive.
Regarding `OCC(CBr)(CBr)CBr`, the Potency result in [1], in [3], in [4], in [5], in experiment [6] and in experiment [8] was “inactive” throughout. Also, the outcome in [2] was inactive.
`OCc1c2ccccc2cc2ccccc12`: the call in experiment [2] and in [7] was inactive. Further, the Potency entry in [10], in experiment [3], in experiment [4], in experiment [5], in experiment [6] and in [8] was “inactive” throughout.
On to `COc1ccc2nc(NC(=O)Nc3ccccc3)sc2c1`, for which the call in experiment [2] and in experiment [7] was inactive. Besides, the results for the Potency in experiment [9] and in experiment [6] were 6.01 µM (active) and 4.25 µM (active), respectively. In addition, in [4], the Potency result is “inactive”.
In the case of `CN(C)Cc1ccccc1`, the Potency result in [1], in experiment [3], in experiment [4], in [5], in experiment [6] and in [8] was “inactive” each time. The molecule was called inactive in [2] and in experiment [7].
For the molecule `CN(C)C(=O)NC1(c2ccccc2)CCN(CCC[C@]2(c3ccc(Cl)c(Cl)c3)CCCN(C(=O)c3ccccc3)C2)CC1`, the viability change, negative = cytotoxic in [2] was -6.85% [at 15.8 µM]. Moreover, the activity change in experiment [10] was 4.75% [at 15.8 µM, stronger effect = higher value]. Also, the values for the cytotoxicity increase in experiment [3] and in [8] were 15.3% [at 15.8 µM] and 19.1% [at 15.8 µM], respectively. Further, the activity change, negative = cytotoxic in experiment [4] was -9.2% [at 15.8 µM]. Also, in [7], the activity change, negative = cytotoxicity is 0.507% [at 15.8 µM].
On to `COC(=O)N[C@H](C(=O)N[C@@H](Cc1ccccc1)[C@@H](O)CN(Cc1ccc(-c2ccccn2)cc1)NC(=O)[C@@H](NC(=O)OC)C(C)(C)C)C(C)(C)C`, for which the Potency result in experiment [1], in experiment [10], in experiment [4] and in experiment [8] was “inactive” in each case. Further, in [9], the max response was -6.22%. Besides, the molecule was called inactive in experiment [7].
Take `COc1ccc(Nc2ccc(OC)cc2)cc1`: the molecule was called inactive in experiment [2]. Also, the Potency in experiment [9] was 28.1 µM (active). Further, the Potency result in [10], in [3], in experiment [4], in experiment [5], in experiment [6] and in [8] was “inactive” in each case.
Regarding `ICCc1ccccc1`, the Potency entry in [1], in experiment [3] and in experiment [5] was “inactive” in each case. In addition, the call in experiment [2] and in experiment [7] was inactive. Also, the Potency in [4] is 12.1 µM (active).
On to `O=C1CCC(C2CCCCC2)CC1`, for which the molecule was classed as inactive in [2] and in experiment [7]. The Potency in [10] was 43.6 µM (active); in [3] it was 38.9 µM (active); in [5], 38.9 µM (active); in experiment [6], 38.9 µM (active); in experiment [8], 43.6 µM (active). Also, the Potency entry in experiment [4] was “inactive”.
Regarding `Cc1c(-c2ccccc2)oc2c(C(=O)OCCN3CCCCC3)cccc2c1=O`, in [2], the molecule was classed as inactive. The Potency entry in experiment [10], in [3], in experiment [4], in [5] and in experiment [8] was “inactive” in each case.
For `CCCCOc1cc(C(=O)NCCN(CC)CC)c2ccccc2n1`, the result in experiment [2] and in experiment [7] was inactive. For the same molecule, the Potency result in [10], in [4] and in experiment [8] was “inactive” in each case. For the same molecule, the Potency was 21.3 µM (active) in experiment [5] and 23.9 µM (active) in experiment [6].
In the case of `CCCCCCOc1ccc(N)cc1`, the result in experiment [2] and in experiment [7] was inactive. In experiment [10], the Potency was 49 µM (active). For the same molecule, the Potency entry in [3], in [4] and in experiment [8] was “inactive” throughout.
Consider `CC1=C2[C@H](/C=C(\C)C(=O)O)CC[C@@H](C)[C@H]2CC1`, for which the Potency in experiment [1] is 36 µM (active). The molecule was classed as inactive in experiment [2] and in [7]. Besides, the Potency result in [3], in experiment [4], in experiment [5] and in [6] was “inactive” throughout.
Take `CC[C@H]1CC[C@H](NCc2cc3c(cc2OC)[C@H]2C[C@H]2C(=O)N3C)[C@H](c2ccccc2)N1`: the result in experiment [2] and in [7] was inactive. The Potency in experiment [9] is 21.9 µM (active). Also, the Potency result in experiment [10], in experiment [3], in experiment [4] and in [8] was “inactive” throughout.
`CN1CCN(C2=Nc3ccccc3Oc3ccc(Cl)cc32)CC1`: the Potency entry in [1], in [4] and in [8] was “inactive” each time. In addition, the molecule was classed as inactive in experiment [2] and in experiment [7]. Besides, the Potency in [6] was 19 µM (active).

These data come from PubChem BioAssay (Tox21).
